In PubChem BioAssay AID1159580 (chemical genetic matrix, 2015):
Several values for one entry are separate records, joined by “and”; a condition that tells them apart may be missing. Equal entries are not always repeated. The whole screen tested about 5,500 compounds, of which about 2,000 (36%) were called active. Roughly 18% stayed inconclusive and do not appear here. Cut-off read from the data, not from the text of the source: active = normalized growth mostly below about 0.91 (no sharp cut-off); inconclusive = no clear call, values can overlap the other calls; inactive = mostly above about 0.92. The list shows a part of the results.

Assay: chemical genetic growth profiling, strain panel (AID 1159580);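 note: tested at 20 µM; growth read once vehicle control cultures reached saturation at 30 °C; 1 = growth at the plate median or of vehicle wells; lower values mean less growth of the strain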
Conditions: S. cerevisiae deletion strains, growth OD

Measured: normalized growth

Nc1ccc(S(=O)(=O)Nc2nccs2)cc1
inactive: locus YAL013W, strain DEP1, hits give low values 1.01 | locus YAL021C, strain ccr4, hits give low values 1.02 | locus YAL026C, strain drs2, hits give low values 1.01 | locus YAL030W, strain snc1, hits give low values 1.02 | locus YBL061C, strain skt5, hits give low values 1.01 | locus YBR009C, strain hhf1, hits give low values 1 | locus YBR021W, strain FUR4, hits give low values 1 | locus YBR023C, strain chs3, hits give low values 1.03 | locus YBR171W, strain sec66, hits give low values 1.03 | locus YBR229C, strain ROT2, hits give low values 1 | locus YBR231C, strain swc5, hits give low values 1.04 | locus YBR279W, strain paf1, hits give low values 1.01 | locus YCL011C, strain gbp2, hits give low values 1.01 | locus YCL016C, strain dcc1, hits give low values 1 | locus YCL029C, strain bik1, hits give low values 0.998 | locus YCL069W, strain vba3, hits give low values 1.01 | locus YCR088W, strain abp1, hits give low values 1.01 | locus YDL005C, strain med2, hits give low values 1.01 | locus YDL035C, strain GPR1, hits give low values 1.04 | locus YDL040C, strain nat1, hits give low values 1.02 | locus YDL074C, strain BRE1, hits give low values 1.01 | locus YDL101C, strain DUN1, hits give low values 1 | locus YDL134C, strain PPH21, hits give low values 1.01 | locus YDL185W, strain tfp1, hits give low values 1.01 | locus YDL192W, strain arf1, hits give low values 1.01 | locus YDR001C, strain nth1, hits give low values 1.02 | locus YDR069C, strain doa4, hits give low values 1.02 | locus YDR101C, strain arx1, hits give low values 1 | locus YDR137W, strain rgp1, hits give low values 1.02 | locus YDR150W, strain NUM1, hits give low values 1.01 | locus YDR159W, strain sac3, hits give low values 1.02 | locus YDR162C, strain NBP2, hits give low values 1.02 | locus YDR195W, strain ref2 1.01 | locus YDR297W, strain sur2, hits give low values 1.02 | locus YDR318W, strain mcm21, hits give low values 0.985 | locus YDR334W, strain swr1, hits give low values 1.01 | locus YDR335W, strain msn5, hits give low values 1.02 | locus YDR388W, hits give low values 0.995 | locus YDR392W, strain spt3, hits give low values 0.954 | locus YDR502C, strain sam2, hits give low values 1.01 | locus YEL003W, strain gim4, hits give low values 1.02 | locus YEL037C, strain rad23, hits give low values 1.01 | locus YEL061C, strain CIN8 (second series), hits give low values 1.01 | locus YEL061C, strain CIN8, hits give low values 1 | locus YER015W, strain faa2, hits give low values 1.04 | locus YER016W, strain bim1, hits give low values 0.997 | locus YER110C, hits give low values 0.995 | locus YER111C, strain swi4, hits give low values 1.01 | locus YER155C, strain BEM2 (second series), hits give low values 1.01 | locus YER155C, strain BEM2, hits give low values 0.996 | locus YER167W, strain BCK2, hits give low values 1.03 | locus YFR010W, strain ubp6, hits give low values 1.02 | locus YGL078C, strain dbp3, hits give low values 1.01 | locus YGL086W, strain mad1, hits give low values 1.02 | locus YGL167C, strain pmr1, hits give low values 1.02 | locus YGL173C, strain kem1, hits give low values 1.02 | locus YGL227W, strain vid30, hits give low values 1.02 | locus YGL240W, strain doc1, hits give low values 1.02 | locus YGL248W, strain PDE1, hits give low values 1.02 | locus YGL253W, strain hxk2, hits give low values 1.02 | locus YGR078C, strain PAC10, hits give low values 1 | locus YGR135W, strain pre9, hits give low values 1.01 | locus YGR229C, strain SMI1, hits give low values 1.01 | locus YGR252W, strain gcn5, hits give low values 1.06 | locus YHR013C, strain ard1, hits give low values 1 | locus YHR027C, strain rpn1, hits give low values 1.02 | locus YHR030C, strain SLT2, hits give low values 1.01 and 0.999 | locus YHR079C, strain IRE1 (second series), hits give low values 0.995 | locus YHR079C, strain IRE1, hits give low values 1.03 | locus YHR094C, strain hxt1, hits give low values 0.99 | locus YHR129C, strain ARP1, hits give low values 1 | locus YHR142W, strain chs7, hits give low values 1.01 | locus YHR200W, strain rpn10, hits give low values 1 | locus YIL066C, strain RNR3, hits give low values 1.02 | locus YIL073C, strain SPO22, hits give low values 1 | locus YIL125W, strain kgd1, hits give low values 1.01 | locus YIR030C, strain dcg1, hits give low values 0.995 | locus YJL092W, strain hpr5, hits give low values 1.01 | locus YJL095W, strain BCK1 (second series), hits give low values 1.02 | locus YJL095W, strain BCK1, hits give low values 1 | locus YJL115W, strain asf1, hits give low values 1.02 | locus YJL129C, strain trk1, hits give low values 1.02 | locus YJL134W, strain LCB3, hits give low values 1.01 | locus YJL154C, strain vps35, hits give low values 1.01 | locus YJL164C, strain tpk1, hits give low values 0.996 | locus YJL166W, strain qcr8, hits give low values 1.03 | locus YJL168C, strain set2, hits give low values 0.992 | locus YJL187C, strain SWE1 (second series), hits give low values 1.01 | locus YJL187C, strain SWE1, hits give low values 1.02 | locus YJR043C, strain POL32, hits give low values 1 | locus YJR066W, strain TOR1, hits give low values 0.939
